PubChem BioAssay (Tox21)
Records with an inconclusive call do not appear. Activity calls are given as the source filed them. Unless noted, calls come from the whole dose curve; as a rule, active = well fitted curve in the direction sought with a large enough effect in the repeat runs; inconclusive = weak or mixed curves; inactive = no such curve, though single readings can be large; an effect the other way counts as inactive or inconclusive.

Legend:
[1] = target: Estrogen receptor (Homo sapiens) (UniProt P03372); assay: qHTS assay to identify small molecule antagonists of the estrogen receptor alpha (ER-alpha) signaling pathway using the BG1 cell line in the presence of 0.1 nM 17-beta-estradiol (AID 1259244); conditions: VM7Luc4E2 (BG1) ERE-luciferase, antagonist mode, 0.1 nM E2, 22 h; series mostly up to 92.4 µM; note: nearly all actives have a fitted effect of over 50% in size; note: potency is the fitted concentration of half-maximal effect
Method in brief: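 Luminescence after ONE-Glo (30 min, room temperature) measured ERE-luciferase activity in VM7Luc4E2 cells treated 22 h with compound and 0.1 nM final 17beta-estradiol as stimulator.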

[2] = qHTS assay to identify small molecule HDAC inhibitors (AID 1259364); conditions: HCT-116 HDAC-Glo I/II luminescence, 2 h; series mostly up to 92.4 µM; note: potency is the fitted concentration of half-maximal effect;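 note: wild-type HCT-116 cells with endogenous class I/II HDAC activity; nearly all actives have a fitted effect of over 45% in size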
Method in brief: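 HCT-116 (wild type), 1,500 cells/well, overnight; compound 2 hr 37C 5% CO2; HDAC-Glo I/II reagent 30 min RT; luminescence readout.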

[3] = qHTS assay to identify small molecule HDAC inhibitors - cell viability counter screen (AID 1259365); conditions: HCT-116 viability, CellTiter-Glo ATP luminescence, 2 h; series mostly up to 92.4 µM; note: nearly all actives have a fitted effect of over 50% in size
Method in brief: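 HCT-116 wild-type, overnight attachment; 2hr drug exposure, 37C; CellTiter-Glo luminescent ATP readout after 30min RT.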

[4] = qHTS assay to identify small molecule agonists of the sonic hedgehog signaling (Shh) pathway - cell viability counter screen (AID 1259366); conditions: NIH/3T3 Gli1-Luc viability, CellTiter-Fluor, 24 h; series mostly up to 92.4 µM; note: nearly all actives have a fitted effect of over 50% in size; note: potency is the fitted concentration of half-maximal effect
Method in brief: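 Compounds in DMSO were pin-transferred onto 3T3 Gli1-Luc cells that had settled 4hr; plates then stood 24hr at 37C and 5% CO2. One hour before the end, CellTiter-Fluor was added and fluorescence recorded.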

[5] = qHTS assay to identify small molecule agonists of the sonic hedgehog signaling (Shh) pathway (AID 1259368; calls by dose curve;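 note: NIH/3T3-derived 3T3Gli1-Luc cells carrying a stable Gli1-driven firefly luciferase reporter; nearly all actives have a fitted effect of over 15% in size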); conditions: NIH/3T3 Gli1-Luc reporter, luciferase, 24 h; series mostly up to 92.4 µM
Method in brief: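 Read-out: firefly luciferase luminescence from a Gli1 response element reporter stably integrated in NIH/3T3-derived 3T3Gli1-Luc cells, measured 30 min at room temperature after reagent addition. Compound exposure lasted 24 hr at 37 C, 5% CO2.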

[6] = qHTS assay to identify small molecule antagonists of the sonic hedgehog signaling (Shh) pathway (AID 1259369; calls by dose curve; note: nearly all actives have a fitted effect of over 45% in size; note: potency is the fitted concentration of half-maximal effect); conditions: NIH/3T3 Gli1-Luc reporter, Shh antagonist, luminescence 24 h; series mostly up to 92.4 µM
Method in brief: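 Luminescence readout: firefly Luc under Gli1 response element in 3T3Gli1-Luc cells (NIH/3T3 clone). Antagonist mode, stimulation by conditioned medium; compound exposure 24hr at 37 C, 5% CO2.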

[7] = target: Estrogen receptor beta (Homo sapiens) (UniProt Q92731); assay: qHTS assay to identify small molecule agonists of the estrogen receptor beta (ER-beta) signaling pathway (AID 1259377; active = well fitted activation curve with a large enough effect in the signal ratio in the repeat runs, not every such curve was filed as active; the % refers to the signal ratio); conditions: ER-beta-UAS-bla HEK293T, beta-lactamase FRET ratio, 16 h; series mostly up to 92.4 µM
Method in brief: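 qHTS in ER-beta-UAS-bla HEK293T cells: 6 hr settling, then 16 hr compound at 37C, then LiveBLAzer substrate 2 h at RT before fluorescence reading.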

[8] = qHTS assay to identify small molecule antagonists of the sonic hedgehog signaling (Shh) pathway - cell viability counter screen (AID 1259367); conditions: NIH/3T3 Gli1-Luc viability, CellTiter-Fluor, 24 h; series mostly up to 92.4 µM; note: nearly all actives have a fitted effect of over 55% in size; note: potency is the fitted concentration of half-maximal effect
Method in brief: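 Fluorescence read-out (CellTiter-Fluor, 1 hr at 37C) taken after 23 hr compound treatment of 3T3 Gli1-Luc cells stimulated with conditioned medium. Cells were seeded at 2,000 per well and pre-incubated 4 hr.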

[9] = target: Estrogen receptor beta (Homo sapiens) (UniProt Q92731); assay: qHTS assay to identify small molecule antagonists of the estrogen receptor beta (ER-beta) signaling pathway (AID 1259378; active = well fitted inhibition curve with a large enough effect in the signal ratio in the repeat runs, not every such curve was filed as active; the % refers to the signal ratio; note: potency is the fitted concentration of half-maximal effect); conditions: ER-beta-UAS-bla HEK293T, beta-lactamase FRET ratio, 16 h; series mostly up to 92.4 µM
Method in brief: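 ER-beta-UAS-bla HEK293T cells in 2% charcoal-stripped FBS medium treated with compound plus 1nM final 17-beta-estradiol for 16 hr at 37C. Beta-lactamase reporter read by FRET substrate fluorescence after 2 hours at room temperature.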

Measured: Potency

Sequence of Estrogen receptor beta (Homo sapiens) (Q92731 whole entry, looked up): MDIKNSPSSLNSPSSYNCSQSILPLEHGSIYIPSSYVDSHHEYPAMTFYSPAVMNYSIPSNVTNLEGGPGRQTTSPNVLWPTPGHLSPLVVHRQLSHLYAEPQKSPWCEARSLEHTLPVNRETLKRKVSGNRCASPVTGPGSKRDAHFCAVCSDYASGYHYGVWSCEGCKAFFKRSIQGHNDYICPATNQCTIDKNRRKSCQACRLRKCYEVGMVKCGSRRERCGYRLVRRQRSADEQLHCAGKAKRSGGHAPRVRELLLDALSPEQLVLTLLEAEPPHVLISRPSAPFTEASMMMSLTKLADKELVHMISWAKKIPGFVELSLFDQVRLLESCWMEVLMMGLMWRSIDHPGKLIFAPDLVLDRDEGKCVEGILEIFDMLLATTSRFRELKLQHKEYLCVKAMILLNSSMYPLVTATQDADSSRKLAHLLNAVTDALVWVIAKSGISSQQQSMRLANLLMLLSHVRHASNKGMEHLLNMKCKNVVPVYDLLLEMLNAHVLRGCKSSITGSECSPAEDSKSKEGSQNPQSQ
Sequence of Estrogen receptor (Homo sapiens) (P03372 whole entry, looked up): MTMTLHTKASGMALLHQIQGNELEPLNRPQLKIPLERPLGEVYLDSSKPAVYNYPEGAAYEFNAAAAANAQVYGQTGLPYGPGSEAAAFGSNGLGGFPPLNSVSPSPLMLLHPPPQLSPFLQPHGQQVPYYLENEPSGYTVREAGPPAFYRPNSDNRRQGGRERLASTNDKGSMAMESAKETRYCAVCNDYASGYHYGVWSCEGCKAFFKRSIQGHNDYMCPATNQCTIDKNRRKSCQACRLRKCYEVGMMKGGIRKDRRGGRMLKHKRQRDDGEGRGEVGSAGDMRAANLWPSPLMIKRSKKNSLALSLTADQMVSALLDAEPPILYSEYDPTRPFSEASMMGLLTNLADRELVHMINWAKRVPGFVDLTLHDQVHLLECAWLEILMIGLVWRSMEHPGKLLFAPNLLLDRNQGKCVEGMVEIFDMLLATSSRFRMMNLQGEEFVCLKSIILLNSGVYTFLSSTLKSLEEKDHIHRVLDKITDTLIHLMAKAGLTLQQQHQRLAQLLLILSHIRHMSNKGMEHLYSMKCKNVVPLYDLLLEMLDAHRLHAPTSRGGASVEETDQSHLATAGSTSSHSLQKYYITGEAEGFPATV

Nc1ccc(Oc2cccc(Oc3ccc(N)cc3)c2)cc1
active: [1] 8.63 µM | [6] 8.63 µM
not listed: [8] | [9]
inactive: all other assays above

CCOC=C(C(=O)OCC)C(=O)OCC
not listed: [7]
inactive: all other assays above

Cc1ccc(C2OC[C@@H]3OC(c4ccc(C)cc4)O[C@H]([C@H](O)CO)[C@@H]3O2)cc1 (stereo not given in full)
not listed: [5] | [7] | [9]
inactive: all other assays above

O=C1OCc2ccccc21
not listed: [5] | [8]
inactive: all other assays above

Cc1c[nH]c(=O)[nH]c1=O
not listed: [7] | [8]
inactive: all other assays above

C=CC(=O)OCC(Br)CBr (stereo not given)
not listed: [6]
inactive: all other assays above

CC(=O)CC(N)=O
inactive: [1] | [2] | [3] | [4] | [6]

Cc1ccc2n[nH]nc2c1
not listed: [5]
inactive: all other assays above

Oc1ccc(C2(c3ccc(O)c(C4CCCCC4)c3)CCCCC2)cc1C1CCCCC1
active: [1] 43.3 µM | [4] 19.3 µM | [6] 12.2 µM
inactive: [2] | [3] | [5]

CC(C)(c1ccc(Oc2ccc(N)cc2)cc1)c1ccc(Oc2ccc(N)cc2)cc1
active: [1] 61.1 µM
not listed: [6] | [9]
inactive: all other assays above

O=C1OC(O)C(C(Cl)Cl)=C1Cl (stereo not given)
active: [4] 44.6 µM | [8] 25.1 µM | [6] 5 µM
inactive: [1] | [2] | [3] | [7]

Clc1cccc(Cl)n1
not listed: [5] | [7] | [9]
inactive: all other assays above

CC(C=O)c1ccccc1 (stereo not given)
not listed: [8]
inactive: all other assays above

Nc1ccc(F)c([N+](=O)[O-])c1
not listed: [8]
inactive: all other assays above

CC(=O)Nc1ccc(N=Nc2cc(C)ccc2O)cc1
inactive: [1] | [3] | [4] | [7]
active: [2] 2.73 µM | [6] 15.4 µM

Oc1ccc2c(c1)CCC2
not listed: [5] | [6] | [7]
inactive: all other assays above

CC1(C)[C@H](C(=O)OCc2cccc(Oc3ccccc3)c2)[C@@H]1C=C(Cl)Cl
not listed: [5] | [7] | [9]
inactive: all other assays above

Nc1c(Br)cc([N+](=O)[O-])cc1Br
not listed: [8]
inactive: all other assays above

CN1CCN(C)CC1
not listed: [6] | [8] | [9]
inactive: all other assays above

CCN(CC)c1ccc(N=Nc2ccccc2)cc1
inactive: [1] | [3] | [7] | [9]
active: [2] 27.3 µM | [4] 30.6 µM | [8] 34.4 µM

CCCCCCCCOC(=O)c1cc(O)c(O)c(O)c1
inactive: [2] | [3] | [7]
active: [1] 24.3 µM | [4] 24.3 µM | [6] 2.17 µM | [9] 15.4 µM

Cc1ccc(S(=O)(=O)C(I)I)cc1
active: [1] 13.7 µM | [4] 6.11 µM | [6] 1.22 µM
inactive: [2] | [3]

CCN(CC)c1ccc(C=O)cc1
not listed: [8]
inactive: all other assays above

CN1CCN(CCCN2c3ccccc3Sc3ccc(Cl)cc32)CC1
inactive: [1] | [2] | [3] | [5]
active: [4] 10.6 µM | [6] 16.8 µM

CCCCCCCCSCc1cc(C)c(O)c(CSCCCCCCCC)c1
inactive: [1] | [2] | [3] | [4] | [5]

C=C1CC[C@H]2O[C@]2(C)CC[C@@H]2[C@@H]1CC2(C)C
not listed: [2] | [5]
inactive: all other assays above

CCCC(C)C=O (stereo not given)
not listed: [2]
inactive: all other assays above

c1ccc(-c2nc3ccccc3[nH]2)cc1
not listed: [2] | [6] | [8]
inactive: all other assays above

CCCCCCCCc1ccc(Nc2ccc(CCCCCCCC)cc2)cc1
not listed: [2]
inactive: all other assays above

CCC(=O)OC/C=C(\C)CCC=C(C)C
inactive: [1] | [3] | [4] | [5] | [6]

CN1CCN(c2ccccc2/C=C2\SCCN(c3ccc(Cl)c(Cl)c3)C2=O)CC1
inactive: [1] | [2] | [5]
active: [4] 27.3 µM | [8] 54.5 µM | [6] 5.45 µM

CC(C)c1ccc2sc3ccccc3c(=O)c2c1
active: [2] 1.72 µM
not listed: [3] | [5]
inactive: all other assays above

CC1(C)[C@H]2CC[C@]1(C)C(=O)C2
not listed: [4] | [6] | [7]
inactive: all other assays above

[Cl][Eu]([Cl])[Cl]
active: [6] 7.7 µM
inactive: [1] | [2] | [3] | [5]

NC(=O)C1CO1 (stereo not given)
not listed: [2] | [8]
inactive: all other assays above

Nc1cc([N+](=O)[O-])cc(Cl)c1O
not listed: [4] | [8] | [9]
inactive: all other assays above

CCC(O)CO (stereo not given)
not listed: [2]
inactive: all other assays above

C/C=C/C(=O)C1=C(C)C=CCC1(C)C
inactive: [1] | [3] | [4] | [5] | [6]

CCN(CC)c1ccc2c(c1)Oc1cc(N(CC)CC)ccc1C21OC(=O)c2ccccc21
active: [4] 3.76 µM | [8] 3.35 µM
inactive: [1] | [2] | [5]

COc1cc(OC)nc(NC(=O)NS(=O)(=O)Nc2ccccc2C(=O)N(C)C)n1
not listed: [2] | [6]
inactive: all other assays above

C=CCc1cc(S(=O)(=O)c2ccc(O)c(CC=C)c2)ccc1O
active: [1] 61.1 µM | [8] 24.3 µM
inactive: [2] | [3] | [6]

Oc1ccc(Cl)cc1C1CCCC1
not listed: [2] | [6] | [9]
inactive: all other assays above

Clc1ccc2c(Cl)ccnc2c1
not listed: [2]
inactive: all other assays above

CCCCCc1ccc(O)cc1
inactive: [1] | [2] | [3] | [5] | [9]

Oc1cccc2c(O)cccc12
inactive: [2] | [3] | [5]
active: [1] 54.5 µM | [6] 10.9 µM

O=C(c1ccccc1)c1ccc(Cl)cc1
inactive: [1] | [2] | [3] | [5]

CCNc1nc(NC(C)(C)C)nc(OC)n1
not listed: [2] | [6]
inactive: all other assays above

CCOC(=O)[C@H](C)O
not listed: [2] | [6] | [8]
inactive: all other assays above

C[C@H]1O[C@@H](O[C@H]2CC[C@@]3(C)[C@H](CC[C@@H]4[C@@H]3C[C@@H](O)[C@]3(C)[C@@H](C5=CC(=O)OC5)CC[C@]43O)C2)C[C@H](O)[C@@H]1O[C@H]1C[C@H](O)[C@H](O[C@H]2C[C@H](O)[C@H](O[C@@H]3O[C@H](CO)[C@@H](O)[C@H](O)[C@H]3O)[C@@H](C)O2)[C@@H](C)O1
inactive: [1] | [3] | [4] | [5] | [6]

Cn1ccnc1
not listed: [2]
inactive: all other assays above

c1ccc(C[P+](c2ccccc2)(c2ccccc2)c2ccccc2)cc1
inactive: [2] | [3]
active: [1] 1.22 µM | [6] 5.45 µM

CC/C=C\C/C=C\C/C=C\CCCCCCCC(=O)OC
active: [6] 43.3 µM
inactive: [1] | [2] | [3] | [5]

NC(=O)c1ccccc1Cl
not listed: [2]
inactive: all other assays above

CC(C)=NNC(N)=S
inactive: [1] | [3] | [4] | [7]
active: [6] 13.7 µM

[Cl][Sc]([Cl])[Cl]
inactive: [1] | [2] | [3] | [5] | [6]

O[Si](c1ccccc1)(c1ccccc1)c1ccccc1
active: [6] 12.2 µM
inactive: [1] | [2] | [3] | [5] | [7]

CCCCCCCCCCCCN1CCCC1=O
active: [9] 48.6 µM
not listed: [4] | [7]
inactive: all other assays above

O=C1c2ccccc2C(=O)c2c(Cl)cccc21
inactive: [1] | [3] | [4] | [5] | [6]

NCc1cccc(C2CCN(C(=O)c3ccc(C#Cc4ccccc4F)o3)CC2)c1
inactive: [2] | [5] | [7]
active: [1] 68.6 µM | [4] 30.6 µM | [8] 24.3 µM | [6] 6.11 µM | [9] 54.5 µM

Cc1ccc(N=Nc2c(O)ccc3ccccc23)c(C)c1
inactive: [1] | [2] | [5] | [6]

O=C(Cl)c1ccc(Cl)cc1Cl
not listed: [4] | [9]
inactive: all other assays above

CCCCCCCCCC[N+](C)(CCCCCCCCCC)CCC[Si](OC)(OC)OC
inactive: [1] | [2] | [5] | [7] | [9]

O=S(=O)(c1ccc(OCc2ccccc2)cc1)c1ccccc1O
inactive: [3] | [4]
active: [1] 27.3 µM
